Most compounds without a hit are left out; they make up all but 9.3% or so of the library.
SMN2 splice enh = SMN2 splice variant enhancement; HEK293 SMN2-luciferase splicing reporter, luminescence, 30-36 h; Potency, µM (top dose mostly 46.1 µM), for the others: at the highest dose activity change, positive = activation, actives largely listed as activators; hit rate 2.8% among 210,000; also: % of control where 0% means no effect; nearly all actives have a fitted effect of over 55% in size
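HEK293 cells carry an SMN2 minigene-luciferase reporter in which exon 7 inclusion puts luciferase in frame. Cells were seeded at 2000 cells/well, attached for 10-12 hours, then exposed to compounds for 30-36 hours at 37C before ONE-Glo luminescence.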
FLuc modulator = firefly luciferase modulation, counter-screen for miR-21 project; purified FLuc, Km substrates, luminescence inhibition; Potency, µM (series often up to 57.5 µM), for the others: at the highest dose activity change, negative = inhibition, usual class: inhibitors; hit rate 6.9% among 360,000; AID 588342;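 also: plate controls were vehicle for no effect and reference inhibitor for full effect; nearly all actives have a fitted effect of over 55% in size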
Target sequence (P08659 whole entry, looked up): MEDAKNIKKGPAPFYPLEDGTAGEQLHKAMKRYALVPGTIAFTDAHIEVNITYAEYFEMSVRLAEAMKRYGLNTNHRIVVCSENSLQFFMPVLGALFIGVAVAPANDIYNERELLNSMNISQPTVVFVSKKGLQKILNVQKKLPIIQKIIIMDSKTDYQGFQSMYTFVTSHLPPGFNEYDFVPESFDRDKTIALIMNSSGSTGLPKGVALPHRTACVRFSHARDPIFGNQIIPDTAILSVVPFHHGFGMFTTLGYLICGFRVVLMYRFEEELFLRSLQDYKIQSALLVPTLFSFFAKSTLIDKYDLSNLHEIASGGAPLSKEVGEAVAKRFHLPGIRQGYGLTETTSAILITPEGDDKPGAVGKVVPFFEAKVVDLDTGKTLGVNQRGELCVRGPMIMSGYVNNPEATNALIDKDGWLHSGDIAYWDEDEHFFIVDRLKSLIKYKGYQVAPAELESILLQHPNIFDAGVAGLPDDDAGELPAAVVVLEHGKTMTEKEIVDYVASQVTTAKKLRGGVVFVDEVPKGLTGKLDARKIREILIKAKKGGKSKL
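Biochemical qHTS of compounds, final roughly 60 µM downward over six points, against 10 nM purified firefly luciferase using Km concentrations of substrates (10 uM D-luciferin, 10 uM ATP) in Tris acetate pH 7.5 buffer; luminescence output.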
NPC1 promoter act = activates the NPC1 promoter; Huh7 NPC1 promoter luciferase reporter, 24 h; Potency, µM (series often up to 9.22 µM), for inactives: top-dose activation, actives largely listed as activators; hit rate 2.4% among 320,000; AID 485313; also: % of control where 0% means no effect; nearly all actives have a fitted effect of over 60% in size
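Huh7 cells stably carrying NPC1 promoter–luciferase, plated in Opti-MEM with 10% FBS for 2 h, were exposed to compound in DMSO for 24 h at 37 °C; luciferase reagent was added for 10 min and luminescence read.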
ELG1 genotoxic = genotoxicity induction in ELG1-luciferase HEK293T cells; HEK293T ELG1-luciferase reporter, luminescence, 16 h; hit rate 1.3% among 330,000; Potency, µM (doses to about 46 µM), for the others: top-dose activity change, positive = activation, hits mostly activators; AID 504466; also: % of control where 0% means no effect; nearly all actives have a fitted effect of over 60% in size
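Step 1: seed 2,000 HEK293T ELG1-luciferase cells per well. Step 2: add compound or DMSO, incubate 16 hr at 37 °C. Step 3: ONE-Glo, 30 min at room temperature, read luminescence.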
ELG1 DNA repair = blocks ELG1-dependent DNA repair in HEK293T cells; HEK293T ELG1-luciferase reporter, luminescence, 16 h; DNA damage induced by 5-fluorouridine; hit rate 2.3% among 330,000; Potency, µM (doses to about 46.1 µM), for inactives: at the highest dose activity change, negative = inhibition, hits mostly inhibitors; also: % is scaled to controls: 0 for no effect and ±100 for the full control effect; nearly all actives have a fitted effect of over 55% in size
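Overnight (16 hr) co-exposure of 2,000 cells/well to 5-fluorouridine and compound at 37 °C preceded detection. Luciferase was quantified via ONE-Glo luminescence; loss of signal denotes inhibition.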
Rab9 promoter act = Rab9 promoter activation | Huh7 Rab9 promoter-luciferase reporter, luminescence, 24 h | Potency, µM (highest dose often 9.22 µM), for inactives: at the highest dose activation, negative = inhibition, usual class: activators | hit rate 2.8% among 320,000; also: % of control where 0% means no effect; nearly all actives have a fitted effect of over 60% in size
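Huh7 cells stably carrying a Rab9 promoter-luciferase reporter, 1500 cells per well in OP-MEM I with 10% FBS, treated with compound 24 hours at 37C. Luciferase activity read by luminescence after 10 minutes with Amplite reagent.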
The depositor's hits bear a star; ? = inconclusive; . = no result shown; ! = not active in a repeat; [ ] = another dose, or the depositor's remark. Calls follow the shape of the dose curve; as a rule, active = well fitted curve in the direction sought with a large enough effect; inconclusive = small, poorly fitted or top-dose-only effect, or another doubt; inactive = no such curve, though single readings can be large; an effect the other way counts as inactive or inconclusive. Potency is read from the fitted curve at half-maximal effect.

SMILES	SMN2 splice enh	FLuc modulator	NPC1 promoter act	ELG1 genotoxic	ELG1 DNA repair	Rab9 promoter act
Cn1cccc1C(=O)NC(=O)COC(=O)CC12CC3CC(CC(Br)(C3)C1)C2	10.6%	-6.4%	0.0%	-0.4%	?	-1.2%
CC1=CCC(COC(=O)Nc2ccccc2)CC1 (configuration not stated)	17.8µM*	6.75µM*	2.82µM*	?	?	3.98µM*
CC(C)c1cc(Nc2cccc(O)c2)cc(C(C)C)c1O	-0.8%	-10.8%	-0.7%	0.2%	-7.8%	6.9%
N/C(=N\OC(=O)c1ccc2ccccc2c1)c1cccc([N+](=O)[O-])c1	13.9%[1.84 µM]	1.9µM*	26.4%	?	?	12.2%
COc1ccc(/C=N/Nc2snc(SC)c2C#N)cc1OC	?	2.13µM*	2.82µM*	15.8%	?	2.82µM*
CCc1ccc(NC(=O)CC2C(=O)N(c3ccc(OC)cc3)C(=O)N2Cc2cccs2)cc1 (configuration not stated)	.	-12.0%	.	.	.	.
c1ccc(-c2nnc(-c3ccccn3)nc2NC2CCCCC2)cc1	-79.6%	-1.7%	-12.8%	-3.3%	18.4µM*	-18.5%
Cc1cccc(-c2noc(CNC(=O)c3ccoc3C)n2)c1	.	-1.4%	-0.1%	7.6%	20.1%	-1.0%
CC1=C(C(=O)OCCC#N)C(c2cc3c(cc2Br)OCO3)NC(=O)N1 (configuration not stated)	.	-2.4%	0.5%	-0.2%	-5.6%	2.4%
COc1ccc(NC(=O)CN2CCC(C)CC2)c([N+](=O)[O-])c1	-1.0%	?	13.0%	16.4µM*	22.1%	5.1%
COc1ccc(OCc2cc(C(=O)NCc3cccc(C)n3)no2)c(Cl)c1	.	23.9µM*	?	26.2%	?	?
COc1ccc(CNC(=O)Cn2nc(C(F)(F)F)c3c2CCC3)cc1	11.2µM*	1.0%	5.6%	-5.6%	0.0%	-1.3%
N#CC(C#N)=c1ccc2c(c1)N1C3=C(CCCC3)CC3CCCCC31N=2 (configuration not stated)	-108.4%	12µM*	-5.3%	-7.7%	-10.8%	1.3%
Cc1ccc2c(c1)C(=O)C(=O)N2Cc1ccc(OC(C)C)cc1	-13.6%	-8.8%	.	.	.	.
COc1ccc(NC(=O)COC(=O)c2c3c(nc4ccccc24)CCCC3)cc1	-29.3%	?	3.8%	4.6%	16.4µM*	-4.1%
Cc1nn(CC(=O)NCCCN2CCCC2)c(=O)c2nn(-c3ccccc3)c(C)c12	.	6.3%	-4.6%	3.4%	19.8%	-11.4%
O=C(N/N=C/c1ccccc1OC(F)F)c1cc(-c2ccncc2)nc2ccccc12	-17.6%	?	-18.8%	0.9%	?	-14.4%
Cc1cc(C)c2c(c1)c(C)cc1nnc(SCC(=O)c3ccccc3)n12	.	3.9%	.	.	.	.
COc1ccc(CN(C(=O)Nc2ccccc2)c2ccccn2)cc1OC	.	-2.4%	.	.	.	.
Cc1cc(Cl)ccc1OC(C)C(=O)OCC(=O)Nc1ccc2[nH]c(=O)[nH]c2c1 (configuration not stated)	.	-0.5%	-4.1%	-1.8%	23.5%	-0.8%
CCc1ccc(-c2nn[nH]n2)cc1	5.5%	13.5µM*	1.7%	9.4%	?	19.5%
COc1ccc(/C(N)=N/OC(=O)CC2CCCCC2)cc1	.	16.9µM*	20.1%	?	24.6%	20.2%
Cc1ccc(Cn2ccc(NC(=O)c3cc(C4CC4)on3)n2)cc1	.	?	2.3%	-3.6%	-18.5%	-4.2%
COc1ccc(Cl)cc1C(=O)Nc1ccc2oc(-c3ccc(C(C)(C)C)cc3)nc2c1	-5.2%	9.53µM*	.	.	.	.
Cn1c(=O)n(CCc2ccccc2)c(=O)c2c1nc1n2CCCN1CCc1ccccc1	2.7%	2.3%	-2.8%	-25.8%	23.1µM*	1.6%
SMILES	SMN2 splice enh	FLuc modulator	NPC1 promoter act	ELG1 genotoxic	ELG1 DNA repair	Rab9 promoter act
COc1ccc(NCc2ccsc2)cc1	.	?	18.8%	10.4%	?	16.3%
CCn1c(SCc2ccccc2Cl)nc2ccccc21	?	12µM*	27.4%	14.0%	?	19.8%
O=C(Nc1ncccn1)c1cccc(F)c1	.	6.6%	-2.1%	-0.6%	20.0%	17.8%
Cc1ccccc1/C=C\c1nc2ccccc2c(=O)n1Cc1ccccc1	-31.4%[1.84 µM]	-1.4%	1.3%	-2.7%	29.1µM*	4.3%
CCCC[C@@H]1C[C@H]1C(NC(=O)c1ccccc1)c1ccc(C(=O)OC)cc1 (some centres not stated)	-9.0%	.	.	.	.	.
CCCOc1ccc(C(=O)N(Cc2cccs2)C2CCS(=O)(=O)C2)cc1 (configuration not stated)	.	-3.0%	-0.6%	-4.0%	?	-8.9%
CCC(C)C(=O)OC1CCC=C2C=CC(C)C(CCC3CC(O)CC(=O)O3)[C@@H]21 (some centres not stated)	-0.6%	.	.	.	.	.
COc1cc(/C=N/NC(=O)c2cccs2)ccc1OCc1ccccc1	9.3%	?	-4.0%	2.0%	-1.0%	4.3%
COc1ccc2oc(=O)cc(CN3CCN(c4ccccc4F)CC3)c2c1	2.7%	-2.5%	.	.	.	.
N=C1S/C(=C\c2ccc(-c3ccccc3C(=O)O)o2)C(=O)N1c1ccc2c(c1)OCO2	.	9.53µM*	-4.0%	-0.3%	-16.4%	-11.5%
COc1ccc(-c2cc3ccccc3c(=O)o2)cc1	12.6µM*	.	.	.	.	.
CCOC(=S)SCc1cn2ccc(C)cc2n1	-31.4%	23.9µM*	-3.6%	0.1%	7.9%	-0.4%
Cc1c(-c2nc(N)nc(Nc3ccc(F)cc3)n2)oc2ccccc12	15.8µM*	?	2.24µM*	2.31µM*	?	1.78µM*
Cc1cc(C(=O)N/N=C/c2cccnc2)c(C)o1	-5.6%	?	-1.5%	-0.2%	?	14.5%
CC(C)Cc1nn2cc(-c3cccc(Br)c3)nc2s1	-1.5%	0.426µM*	.	.	.	.
Cc1ccc[n+](CC(=O)Nc2c(Cl)cc(Cl)cc2Cl)c1	.	19µM*	11.2%	11.3%	?	23.9%
CCOc1ccc(-c2cc(N3C(=O)Nc4ccccc4N3O)on2)cc1	16.0%	2.39µM*	15.0%	2.0%	?	15.6%
O=C(O)c1cc(N=Nc2ccc([N+](=O)[O-])cc2)ccc1O	14.1µM*!	.	.	.	.	.
Cc1cc(/C=C2/C(=O)N(C)C(=S)N2C)c(C)n1C1CC1	12.6µM*	3.01µM*	2.82µM*	18.4µM*	?	2µM*
CN(C)c1ccc(/C=N/Nc2nncc3ccccc23)cc1	.	0.426µM*	0.316µM*	0.731µM*	?	0.316µM*

Screening data from PubChem BioAssay.
